# Screening results as filed in PubChem.
# The list is not random: actives were taken first. Their share in the collection is about 10%.
# HP1b chromo inh = HTS for Inhibitors of HP1-beta Chromodomain Interactions with Methylated Histone Tails; AlphaScreen HP1-beta / biotin-H3K9me3 peptide binding; Potency, µM (top dose mostly 114 µM), for inactives: at the top dose activity change, negative = inhibition, hits mostly inhibitors; actives 0.56% (n = 390,000); further: potency means the concentration at half of the fitted maximal effect; nearly all actives have a fitted effect of over 70% in size
# Target sequence (P83916 whole entry, looked up): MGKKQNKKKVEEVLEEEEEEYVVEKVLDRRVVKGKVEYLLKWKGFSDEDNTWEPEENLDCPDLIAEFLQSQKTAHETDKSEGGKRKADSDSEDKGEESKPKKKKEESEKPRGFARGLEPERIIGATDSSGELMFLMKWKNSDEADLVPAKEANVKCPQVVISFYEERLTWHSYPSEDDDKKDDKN
#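 AlphaScreen: HP1-beta (50 nM) preformed 30 min with biotin-H3(1-18)K9me3 peptide (50 nM) in PBS pH 7.4, 0.01% Tween-20. Compound added for 30 min at RT, then streptavidin donor/nickel chelate acceptor beads (10 ug/mL) for 30 min.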
# G9a inh = qHTS Assay for Inhibitors of Histone Lysine Methyltransferase G9a; G9a H3K9 monomethylation, AlphaScreen, 2 h; Potency, µM (series often up to 102 µM), inactives show top-dose activity, negative = inhibition, usual class: inhibitors; actives 8.8% (n = 350,000); further: potency means the concentration at half of the fitted maximal effect; on the % scale 0 is the no-effect control and ±100 the full control effect; nearly all actives have a fitted effect of over 75% in size
# Target sequence (Q96KQ7 913-1193 limits assumed): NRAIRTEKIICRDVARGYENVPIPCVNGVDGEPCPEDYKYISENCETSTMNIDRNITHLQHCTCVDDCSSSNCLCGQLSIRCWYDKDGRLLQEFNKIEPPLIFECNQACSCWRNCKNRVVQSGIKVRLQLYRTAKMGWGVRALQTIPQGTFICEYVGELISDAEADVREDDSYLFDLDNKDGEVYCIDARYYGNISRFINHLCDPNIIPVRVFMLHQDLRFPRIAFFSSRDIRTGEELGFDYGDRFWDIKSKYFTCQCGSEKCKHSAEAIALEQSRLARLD
#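 Step 1: enzyme (final 20 nM) with compound, 15 min RT. Step 2: substrate peptide 500 nM and SAM 20 uM, 2 h RT. Step 3: anti-H3K9me1 antibody and AlphaScreen beads, 10 min, then plate read.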
# Six1-Eya2 blk = qHTS Assay for Inhibitors of the Six1/Eya2 Interaction; actives 0.56% (n = 360,000); AlphaScreen GST-Six1/His-Eya2 binding, biochemical; hits give low values; activity change, % (concentration not given with the values); in the data active means activity change below about -65%; inconclusive means mostly about -30% to -63%; further: on the % scale 0 is the no-effect control and ±100 the full control effect
#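 Homogeneous AlphaScreen proximity assay pairing GST-Six1 with His-tagged Eya2 (added as 5X mix: 250 nM and 500 nM) in 50 mM Tris pH 8.0, 300 mM NaCl, 1 mM TCEP. Glutathione donor and nickel acceptor beads; 1 h, 37 °C, dark.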
# CtBP-E1A inh = qHTS Assay for Inhibitors of the CtBP/E1A Interaction; actives 0.49% (n = 340,000); AID 651724, 2012; AlphaScreen GST-E1A/His-CtBP binding, 1536-well; hits give low values; activity change, % (concentration not given with the values); in the data active means activity change below about -65%; inconclusive means mostly about -30% to -63%; further: on the % scale 0 is the no-effect control and ±100 the full control effect
#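 Protein mix (5X: 125 nM each GST-E1A, His-CtBP) was incubated with pinned compound 2 h at 37 deg C in dark, in 50 mM Tris pH 8.0 buffer with 300 mM NaCl. Glutathione donor and nickel acceptor beads followed; AlphaScreen signal read after 1 h.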
# BAZ2B block = qHTS Assay for Inhibitors of BAZ2B. Bromodomain adjacent to zinc finger domain protein 2B (Homo sapiens), Q9UIF8. AID 504333, 2011. actives 4.4% (n = 360,000). AlphaScreen BAZ2B-H3K14Ac peptide displacement. Potency, µM (series often up to 114 µM), for inactives: at the top dose activity change, negative = inhibition, most hits filed as inhibitors; further: potency means the concentration at half of the fitted maximal effect; on the % scale 0 is the no-effect control and ±100 the full control effect; nearly all actives have a fitted effect of over 60% in size
#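 Protein-peptide AlphaScreen: BAZ2B 50 nM, b-H3K14Ac 50 nM, 1x PBS pH 7.4 + 0.01% Tween-20. Preincubation 30 min RT; cpd 30 min RT (top 110 uM); beads 20 min RT, light-protected.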
# JMJD2A Tudor inh = qHTS Assay for Inhibitors of JMJD2A-Tudor Domain | Lysine-specific demethylase 4A (Homo sapiens), O75164 | AlphaScreen JMJD2A-Tudor / H3K4me3 peptide binding | Potency, µM (series often up to 114 µM), without a hit: at the top dose activity change, negative = inhibition, usual class: inhibitors | actives 4.4% (n = 390,000); further: potency means the concentration at half of the fitted maximal effect; on the % scale 0 is the no-effect control and ±100 the full control effect; nearly all actives have a fitted effect of over 50% in size
# The depositor's hits bear a star; ? = inconclusive; · = no result given; [ ] = another dose, or the depositor's remark. Unless noted, the call rests on the fitted dose curve; in most records, active means well fitted inhibition curve with a large enough effect; inconclusive means small, poorly fitted or top-dose-only effect; inactive means no such curve, though single readings can be large or run the other way.
SMILES,HP1b chromo inh,G9a inh,Six1-Eya2 blk,CtBP-E1A inh,BAZ2B block,JMJD2A Tudor inh
CCCN(CCC)CCNC(=O)CCC(=O)Nc1ccc2nc(N3CCN(C)CC3)cc(C)c2c1,18%,?,1,6,-14%,-12%
O=[N+]([O-])c1ccc(-c2nc(C(Cl)Cl)c3ccccc3n2)cc1,24%,22µM*,-4,1,?,-8%
S=C(NNc1ccc2ccccc2c1)NC1CCCCC1,28µM*,11µM*,?,?,8.9µM*,4µM*
O=C(c1ccc(-c2ccccc2Cl)o1)N1CCC1,13%,?,-14,0,2%,-11%
CCCOc1ccc(C(=O)Nc2ccc(NC(=O)c3ccc(Br)cc3)cc2)cc1,10%,-2%[59 µM],·,·,3%,-14%
COc1cc(N2CCCC2)c(OC)cc1/C=C1/NC(=S)NC1=O,-28%,22µM*,-15,9,?,-34%
O=C(CCC(=O)Nc1cccc(Cl)c1)N/N=C/c1cc([N+](=O)[O-])ccc1O,20%,1%,?,-2,-8%,-21%
Cc1cc(C)c(S(=O)(=O)c2ccccc2)c(OC(=O)c2ccc(Cl)cc2Cl)n1,103%,19%,1,9,56µM*,-22%
COc1ccc(C2c3cccn3CCN2S(=O)(=O)c2ccccc2[N+](=O)[O-])cc1OC (stereo not given),13%,?,·,·,?,?
CCOc1ccc2noc3c2c1C(=O)c1ccccc1-3,67%,?,0,3,-11%,3%
O=S(=O)(c1ccccc1)c1nc(-c2ccc(Cl)cc2Cl)oc1N1CCCCCC1,-22%,?,·,·,?,?
CN(C)c1ncc2nc(-c3ccccc3)c(=O)n(CCC#N)c2n1,·,2%[0.501 µM],·,·,·,·
Cc1ccc2[nH]c3c(c2c1)CN(C(=O)CN1CCN(c2cccc(C)c2C)CC1)CC3,-18%,?,-19,-10,35µM*,56µM*
CCN(c1cccc(C)c1)S(=O)(=O)c1nnc(NC(=O)c2ccccc2Cl)s1,81%,52%[59 µM],·,·,109%,55%
CC(=O)Nc1ccc(S(=O)(=O)NCCc2csc3nc(-c4cccc(C)c4)nn23)cc1,-2%,3%[59 µM],·,·,-9%,-10%
Fc1cccc2sc(Nc3nc4c(F)cccc4s3)nc12,31%,28%[59 µM],-14,-7,-5%,-10%
CC(C)c1ccc(C2(C)NC(=O)N(C(C)C(=O)Nc3ccc(N4CCOCC4)cc3)C2=O)cc1 (stereo not given),36%,56µM*,6,17,-32%,-25%
CCCCN(C(=O)CSc1nnc(Nc2ccccc2)s1)c1c(N)n(CCC)c(=O)[nH]c1=O,37%,40µM*,4,·,-5%,-13%
COc1ccc(NC(=O)c2ccccc2SC)c(OC)c1,35%,18µM*,2,6,-12%,-11%
O=C(NC(=S)Nc1ccc([N+](=O)[O-])cc1)c1ccco1,·,·,-2,6,·,·
Cc1ccccc1N(C(=O)c1csnn1)C(C(=O)NC(C)(C)C)c1cccs1 (stereo not given),?,-30%,0,-2,-27%,10µM*
CCN(CC)S(=O)(=O)c1ccc2c(c1)N(CC(=O)NCc1ccccc1)C(=O)C1CCCCN21 (stereo not given),30%,17%[59 µM],·,·,-3%,-2%
CC(=O)c1cnc2c(-c3ccc(Cl)cc3)cnn2c1C,-1%,25%[59 µM],11,-2,7%,-11%[11.4 µM]
Nc1cccc2c(O)cc(S(=O)(=O)O)cc12,10µM*,·,?,?,·,10µM*
CCOC(=O)c1c(NC(=O)c2ccc(Cl)s2)sc(C)c1C,81%,4%,3,8,22%,4%
SMILES,HP1b chromo inh,G9a inh,Six1-Eya2 blk,CtBP-E1A inh,BAZ2B block,JMJD2A Tudor inh
CCN(CC)C(=O)C1CCCN(C/C(C)=C/c2ccccc2)C1 (stereo not given),?,16µM*,-1,5,50µM*,1.6µM*
CCNc1ncc2nc(CCc3ccccc3)c(=O)n(-c3ccccc3)c2n1,·,11%[12.7 µM],·,·,·,·
CCOc1ccccc1C(=O)N1CCc2cc(OC)c(OC)cc2C1COc1ccc(OC)cc1 (stereo not given),16%,-34%[59 µM],·,·,-39%,?
COc1ccc(OC)c(Nc2nc(-c3cccs3)cs2)c1,-27%,?,-20,8,?,?
CC(NC(=O)CSc1nc2sc3c(c2c(=O)n1-c1ccccc1)CCCC3)c1ccccc1 (stereo not given),11%,15%[59 µM],-2,11,6%,-26%
CCOc1ccccc1C=NNC(=O)C(=O)NN=Cc1ccccc1OCC,30%,·,3,-2,·,-10%
COc1ccc(N2CCN(CC(=O)Nc3ccccc3SC)CC2)cc1,?,-50%[12.7 µM],-22,-23,50µM*,?
C/C(=N\NC(=S)NCc1ccccc1)c1ccc2ccccc2c1,-11%,1%[59 µM],?,4,?,-38%
Cc1ccnc(SCC(=O)c2ccc(Br)s2)n1,50%,18µM*,5,5,-35%,11%
O=C1CS/C(=N/N=C\c2ccn[nH]2)N1,17%,·,-5,-3,50µM*,-21%
O=C(NC1CC1)C1CCN(S(=O)(=O)c2cc([N+](=O)[O-])ccc2Cl)CC1,7%,?,-13,0,32µM*,8.9µM*
O=S(=O)(c1ccccc1)N1CCC(N2CCCCCC2)CC1,?,?,1,1,?,4µM*
CC(=NNC(=O)c1ccncc1)c1ccccc1O,58%,·,-71*,-75*,·,-26%
O=C(CCNS(=O)(=O)c1ccccc1)OCC(=O)c1ccc[nH]1,20%,50µM*,-2,-18,7%,-6%
Cc1ccc(N2CCN(/N=C/C=C/c3ccccc3)CC2)cc1,2%,24%[59 µM],-1,-24,3%,-14%
Nc1nc(NC(=O)CCC(=O)O)nn1-c1ccccc1,19%,·,-5,-11,50µM*,22µM*
CCOc1ccccc1NC(=O)Cn1cc(C(=O)c2cccc(OC)c2)c(=O)c2ccc(C)nc21,15%,12%[59 µM],·,·,-1%,-27%
CC1CCN(C(=O)c2ccc(-c3ccccc3Cl)o2)CC1,?,40µM*,1,-6,?,113%
Cc1cc(OCCN2CCCCC2)nc2ccccc12,5%,-6%[12.7 µM],8,7,-23%,?
